This is an account of results in PubChem BioAssay.

Calls of active or inactive are those of the source.

In assay [1] the test system is Lefty1. As to the kind of experiment: Lefty1 protein binding to printed compounds – biochemical, small-molecule microarray, 635/667 nm fluorescence, primary screen (AID 1139). The conditions noted are these: fluorescence 635/667, higher = more signal.
For assay [2], the system named is wheat germ agglutinin (Triticum aestivum), Alexa647-labelled. As to the kind of experiment: Alexa647-WGA lectin binding to printed small molecules – biochemical, small-molecule microarray, 635/667 nm fluorescence, artefact control for SMM control-protein annotation, profiling panel (AID 1140).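 Also: score merges 667 nm feature emission with signal to noise over triplicate slides.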 Conditions: WGA-A647 binding, 635 nm fluorescence, higher = more signal.

The target of assay [3] is Luciferin 4-monooxygenase (Photinus pyralis) (UniProt P08659). Briefly: inhibition of purified Photinus pyralis luciferase – biochemical, luminescence, purified enzyme, 2006 set, primary screen (AID 1141).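 Also: cell-free assay with purified firefly luciferase at 100 ng per well in PBS; test concentration not given here.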 The conditions noted are these: purified firefly luciferase, SteadyGlo luminescence, 30 min; higher = more signal, called active from +8 up or from −8 down.
The subject of assay [4] is Wnt5a (protein binding on small-molecule microarray). Briefly: small molecules binding Wnt5a protein – biophysical, small-molecule microarray, 635/667 nm fluorescence, primary screen (AID 1142).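 Also: fluorescence read at 667 nm with signal to noise per printed feature.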 Conditions: 635 nm fluorescence, higher = more signal.
The nature of assay [5]: ATP-based viability of Huh7 replicon cells – cell-based, CellTiter-Glo luminescence, basal, 48 h, cytotoxicity control for HCV replication inhibitor project, primary screen (AID 1143).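 Also: Huh7 hepatoma cells carrying a hepatitis C replication reporter with no stimulus; test concentration not given here.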 Conditions: higher = more signal, called active from +8 up or from −8 down. Background: A replicon is a self-replicating genome or part of one, used to study replication in cells.
Assay [6] can be described thus: basal CRE-LacZ reporter activity in PC12 – cell-based, unstimulated, primary screen (AID 1145). The conditions noted are these: no forskolin, luminescence, 4.5 h, higher = more signal, called active from +8 up or from −8 down.
The nature of assay [7]: forskolin-driven CRE-LacZ activity in PC12 – cell-based, CRE-LacZ reporter, forskolin-stimulated, primary screen (AID 1146).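 Also: PC12 cells with 6xCRE LacZ reporter stimulated by forskolin 10 µM; beta-galactosidase reporter signal reflecting CREB driven transcription.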 Conditions: luminescence, 4.5 h, higher = more signal, called active from +8 up or from −8 down.
The target in assay [8] is Streptavidin (Streptomyces avidinii) (UniProt P22629). Briefly: compounds binding control protein streptavidin – biophysical, small-molecule microarray, 635/667 nm fluorescence, artefact control for SMM compound annotation, primary screen (AID 1147).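 Also: signal reflects streptavidin binding to arrayed compounds as a control protein.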 The conditions noted are these: higher = more signal.
Assay [9] in a line: probe aInhba binding on compound microarray – biochemical, small-molecule microarray, 635/667 nm fluorescence, primary screen (AID 1148).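 Also: score merges 667nm spot fluorescence with signal-to-noise for antibody binding to printed compounds.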 Conditions: higher = more signal.
Assay [10] deals with Torsin-1A (Homo sapiens) (UniProt O14656). Briefly: TOR1A wild-type binding on microarray – cell lysate, small-molecule microarray, lysate, 635/667 nm, primary screen (AID 1149). Conditions: COS7 hTOR1A-WT lysate, 635 nm fluorescence, higher = more signal.
Assay [11] shares this target. Briefly: torsin A mutant lysate binding on microarrays – cell lysate, small-molecule microarray, COS7 lysate, 635/667 nm fluorescence, primary screen (AID 1150).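 Also: score pools 667 nm emission and signal to noise measuring lysate protein binding.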 Conditions: COS7 hTOR1A mutant lysate, 635 nm fluorescence, higher = more signal.
The test system of assay [12] is Sonic hedgehog protein (Shh). As to the kind of experiment: Sonic hedgehog microarray binding compounds – biochemical, small-molecule microarray, 635/667 nm fluorescence, primary screen (AID 1151).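 Also: Shh protein binding to compounds spotted on small-molecule microarray slides; score combines spot fluorescence intensity with signal-to-noise across triplicate slides.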 The conditions noted are these: 635 nm fluorescence, higher = more signal.
Assay [13] is described as follows: optical density shifts of acrAB sulA E. coli – strain DRC41, OD650, 48 h, E. coli filamentation inducer project, primary screen (AID 1152).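 Also: E. coli MC1000 strain DRC41 lacking acrAB efflux pump and sulA.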 The conditions noted are these: higher = more signal, called active from +8 up or from −8 down.
Assay [14] in a line: probe aLefty1 binding on compound microarray – biochemical, small-molecule microarray, 635/667 nm fluorescence, primary screen (AID 1153).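 Also: score merges spot fluorescence with signal-to-noise ratio from the scanned slide images.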 The conditions noted are these: higher = more signal.
Assay [15] can be described thus: plasmodial surface anion channel blockers, osmotic lysis – cell-based, P. falciparum Indochina, OD700, 1 h, primary screen (AID 1154). The conditions noted are these: P. falciparum Indochina infected RBC osmotic lysis, higher = more signal, called active from +8 up or from −8 down.
The nature of assay [16]: plasmodial surface anion channel blockers, osmotic lysis – cell-based, P. falciparum Indochina, OD700, 2 h, primary screen (AID 1155).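 Also: lysis reports solute entry through the parasite surface anion channel PSAC.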 The conditions noted are these: P. falciparum Indochina infected erythrocytes, higher = more signal, called active from +8 up or from −8 down.
Assay [17] is described as follows: changes in parasitized red cell lysis, either direction – P. falciparum Indochina, OD700, 3 h, PSAC antagonist project, primary screen (AID 1156). Conditions: P. falciparum-infected erythrocytes, osmotic lysis, higher = more signal, called active from +8 up or from −8 down.
Assay [18] in a line: plasmodial surface anion channel blockers, osmotic lysis – cell-based, P. falciparum Indochina, OD700, 18 h, primary screen (AID 1157). The conditions noted are these: P. falciparum Indochina infected erythrocytes, osmotic lysis OD700, 18 h; higher = more signal, called active from +8 up or from −8 down.
Assay [19] is described as follows: S6 kinase pathway phospho-S6 level changes – cell-based, A549, cytoblot, luminescence, serum-stimulated, primary screen (AID 1158).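 Also: serum-stimulated A549 lung adenocarcinoma cells; signal is phosphorylated S6 detected by cytoblot immunostaining with HRP secondary.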 Conditions: 5 h, higher = more signal.
For assay [20], the target named is NADPH oxidase 2 (Homo sapiens) (UniProt P04839). As to the kind of experiment: compounds shifting NOX2 Amplex Red fluorescence – cell-based, HEK293-NOX2, PMA-stimulated, NOX inhibitor project, primary screen (AID 1159). Also: test concentration not given here. The conditions noted are these: 45 min, higher = more signal, called active from +8 up or from −8 down.
Sequence of NADPH oxidase 2 (Homo sapiens) (P04839 whole entry, looked up): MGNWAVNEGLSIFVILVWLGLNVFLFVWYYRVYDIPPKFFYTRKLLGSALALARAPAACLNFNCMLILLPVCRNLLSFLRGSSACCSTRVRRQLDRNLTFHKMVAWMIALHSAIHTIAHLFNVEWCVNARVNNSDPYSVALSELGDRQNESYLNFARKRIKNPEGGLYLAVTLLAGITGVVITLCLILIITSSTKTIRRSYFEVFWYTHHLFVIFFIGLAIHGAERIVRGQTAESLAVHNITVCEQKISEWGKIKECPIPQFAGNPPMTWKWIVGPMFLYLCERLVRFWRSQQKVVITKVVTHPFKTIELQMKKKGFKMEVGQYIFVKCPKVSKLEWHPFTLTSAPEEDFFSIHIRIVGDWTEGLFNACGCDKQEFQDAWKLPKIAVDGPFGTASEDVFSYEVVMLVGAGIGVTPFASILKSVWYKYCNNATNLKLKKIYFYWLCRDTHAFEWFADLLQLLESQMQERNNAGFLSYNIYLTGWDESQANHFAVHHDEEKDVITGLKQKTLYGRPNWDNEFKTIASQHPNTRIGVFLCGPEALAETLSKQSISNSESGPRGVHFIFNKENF

Sequence of Luciferin 4-monooxygenase (Photinus pyralis) (P08659 whole entry, looked up): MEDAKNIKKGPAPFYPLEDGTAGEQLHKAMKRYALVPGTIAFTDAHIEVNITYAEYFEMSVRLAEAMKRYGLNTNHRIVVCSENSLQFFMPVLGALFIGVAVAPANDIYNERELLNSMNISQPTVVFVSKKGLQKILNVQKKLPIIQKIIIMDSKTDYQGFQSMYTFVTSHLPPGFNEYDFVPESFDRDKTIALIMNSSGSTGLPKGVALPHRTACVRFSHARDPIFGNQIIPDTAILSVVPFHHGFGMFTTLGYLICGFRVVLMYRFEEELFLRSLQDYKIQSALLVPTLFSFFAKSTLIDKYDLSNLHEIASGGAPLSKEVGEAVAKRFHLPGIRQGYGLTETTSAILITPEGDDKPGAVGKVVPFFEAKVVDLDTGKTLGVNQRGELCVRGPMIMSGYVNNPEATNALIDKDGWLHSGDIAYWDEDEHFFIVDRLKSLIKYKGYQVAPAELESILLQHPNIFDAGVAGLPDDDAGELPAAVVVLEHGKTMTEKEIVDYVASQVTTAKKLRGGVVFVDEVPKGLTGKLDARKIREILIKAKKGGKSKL
Sequence of Torsin-1A (Homo sapiens) (O14656 whole entry, looked up): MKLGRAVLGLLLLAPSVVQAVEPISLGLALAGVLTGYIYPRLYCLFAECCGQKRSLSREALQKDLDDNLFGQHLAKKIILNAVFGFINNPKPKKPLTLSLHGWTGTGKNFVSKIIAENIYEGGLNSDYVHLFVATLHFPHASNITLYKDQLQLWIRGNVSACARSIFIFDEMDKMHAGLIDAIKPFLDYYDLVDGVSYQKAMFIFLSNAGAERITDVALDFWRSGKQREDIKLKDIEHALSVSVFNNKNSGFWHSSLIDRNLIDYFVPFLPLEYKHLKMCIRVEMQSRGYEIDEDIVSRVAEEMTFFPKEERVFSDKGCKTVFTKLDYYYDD
Sequence of Streptavidin (Streptomyces avidinii) (P22629 whole entry, looked up): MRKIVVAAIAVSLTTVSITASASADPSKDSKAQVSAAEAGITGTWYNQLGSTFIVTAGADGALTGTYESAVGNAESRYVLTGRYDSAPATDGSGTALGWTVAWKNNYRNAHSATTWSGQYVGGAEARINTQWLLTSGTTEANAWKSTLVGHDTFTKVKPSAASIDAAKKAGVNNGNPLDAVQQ

Turning to `COCCOC(=O)N1C(=O)[C@@]2(c3cc(C#CCNC(N)=O)ccc31)[C@H](c1ccccc1OCCO)N1[C@H](c3ccccc3)[C@H](c3ccccc3)OC(=O)[C@H]1[C@@H]2C(=O)Nc1nc2ccccc2s1`, the composite z-score was 0.591 in assay [1]; 1.04 in [2]; 0.141 in [4]; 0.789 in [8]; 0.061 in assay [9]; 0.196 in [10]. Further, the composite z-score in assay [11] came out at 0.287; in assay [12] it was 0.312; in assay [14], 0.0943. Besides, the z-score in assay [3] is -1.87 (inactive); in assay [5] it was -0.949 (inactive); in assay [6], 0.0653 (inactive); in assay [7], 0.178 (inactive); in assay [13], 2.56 (inactive); in assay [15], 2.23 (inactive). Also, the z-score in [16] is -0.226 (inactive); in assay [17], 0.653 (inactive); in assay [18], -0.809 (inactive); in assay [19] it was 1.87; in assay [20], 1.85 (inactive).

On to `O=c1n(-c2ccccc2)c(=O)n2n1CC(COc1ccccc1)=C1[C@@H](CCc3ccccc3)OB(O)C[C@@H]12`, for which the composite z-score in assay [1] is 1.52; in assay [2], 0.576; in assay [4] it was 0.455; in assay [8] it was 0.117; in assay [9], 0.0756; in [10], 0.717. Besides, the composite z-score is -0.0569 in assay [11], 1.12 in [12] and -0.206 in [14]. Moreover, the z-score is -1.2 (inactive) in [3]; -1.84 (inactive) in assay [5]; 1.58 (inactive) in [6]; -1.67 (inactive) in [7]; 1.63 (inactive) in [13]; 2.27 (inactive) in [15]. The z-score in assay [16] is -0.302 (inactive); in assay [17] it was 0.622 (inactive); in [18] it was -1.31 (inactive); in assay [19], 0.642; in assay [20], -0.513 (inactive).

With `C[C@@H](OCc1ccccc1)C1NC(=O)[C@@]23C(=O)N[C@@H](Cc4ccccc4)C2[C@H](C)[C@@]2(C)O[C@H]2C3/C=C/C/C=C\CNC(=O)[C@@H]2CCCN2C1=O` (stereo not given in full), the composite z-score is 0.0078 in [1]; -0.927 in assay [2]; -0.13 in assay [4]; -0.9 in [8]; -0.192 in assay [9]; -0.0343 in assay [10]. Also, the composite z-score in assay [11] was 1.12; in assay [12], 0.558; in assay [14], -0.239. The z-score is -1.45 (inactive) in assay [3]; -0.866 (inactive) in assay [5]; 2.13 (inactive) in [6]; -1.55 (inactive) in [7]; 2.21 (inactive) in [13]; 1.49 (inactive) in [15]. Moreover, the z-score in assay [16] is 0.0899 (inactive); in [17], 0.933 (inactive); in [18] it was 0.231 (inactive); in assay [19], 0.663; in assay [20], -0.0597 (inactive).

Take `COCCCNC(=O)[C@@]1(CCS(=O)(=O)c2ccccc2)N=C(c2ccc(OCCCO)cc2)O[C@H]1c1ccccc1CN=[N+]=[N-]`: the composite z-score was 0.578 in assay [1]; 1.24 in assay [2]; 0.671 in assay [4]; 1.41 in assay [8]; 0.358 in assay [9]; -0.183 in [10]. The composite z-score is 0.186 in assay [11], 0.744 in assay [12] and 1.03 in [14]. Also, the z-score in assay [3] was -0.888 (inactive); in assay [5], -5.36 (inactive); in [6], 2.57 (inactive); in assay [7], -1.7 (inactive); in assay [13], 2.33 (inactive); in [15], 23.5 (active). For the same compound, the z-score is 4.65 (inactive) in [16]; 2.25 (inactive) in assay [17]; 0.425 (inactive) in assay [18]; 3.83 in [19]; 0.439 (inactive) in assay [20].

For `C#CCOc1ccc(C[C@H]2C(=O)O[C@H](Cc3ccccc3)[C@H](/C=C/C3CC3)N2CC#C)cc1`, the composite z-score in assay [1] was -0.433; in assay [2] it was -0.311; in assay [4], -0.245; in [8], -0.0298; in assay [9] it was -0.183; in [10], 0.498. Moreover, the composite z-score in [11] is 0.212; in [12], 0.145; in [14] it was -0.279. The z-score in assay [3] was -0.968 (inactive); in assay [5], -2.48 (inactive); in [6], -0.414 (inactive); in assay [7], 0.741 (inactive); in [13] it was 2.04 (inactive); in [15], 0.57 (inactive). In addition, the z-score in assay [16] was -0.251 (inactive); in assay [17] it was -0.372 (inactive); in [18], -0.383 (inactive); in assay [19], 0.242; in [20], -0.21 (inactive).

For the compound `C=C1C=C(Br)C2(OCCCO2)[C@H]2OC12` (stereo not given in full), the composite z-score was 0.743 in [1]; -0.903 in [2]; -0.093 in assay [4]; 0.61 in assay [8]; -0.128 in assay [9]; 0.639 in assay [10]. In addition, the composite z-score is 0.495 in [11], 0.411 in assay [12] and -0.147 in [14]. In addition, the z-score was -0.914 (inactive) in [3]; 0.15 (inactive) in assay [5]; 0.199 (inactive) in [6]; 0.676 (inactive) in assay [7]; 0.659 (inactive) in [13]; -0.14 (inactive) in assay [15]. The z-score in assay [16] is 0.146 (inactive); in [17], -0.334 (inactive); in assay [18], -0.12 (inactive); in assay [19] it was -0.281; in [20], 0.868 (inactive).

For the compound `C=C(/C(=C/C[C@H](OC(=O)c1ccncc1)c1cccc(OCCO)c1)c1cc(C(=O)OC)ccc1OC)C(C)C`, the composite z-score was 0.411 in assay [1]; 0.844 in assay [2]; -0.158 in [4]; 0.0287 in assay [8]; -0.05 in assay [9]; 0.607 in assay [10]. For the same compound, the composite z-score in assay [11] was 0.568; in assay [12], 0.948; in assay [14], -0.0984. The z-score in assay [3] is -0.979 (inactive); in assay [5], -2.09 (inactive); in [6], 8.57 (active); in assay [7] it was -0.669 (inactive); in assay [13] it was 1.17 (inactive); in [15], 10.2 (active). Moreover, the z-score in [16] is -0.289 (inactive); in assay [17] it was 1.66 (inactive); in assay [18], -1.19 (inactive); in [19] it was 0.402; in assay [20] it was 1.62 (inactive).

As for `CC(C)N1CC=CC23O[C@@H]4/C=C\CCCOC(=O)C4[C@H]2C(=O)N(CCCO)[C@@H]3C1=O` (stereo not given in full), the composite z-score is -1.42 in assay [1]; -0.965 in assay [2]; -0.059 in [4]; -1.1 in assay [8]; -0.176 in [9]; -0.934 in [10]. The composite z-score was 0.367 in assay [11], -0.102 in [12] and 0.236 in assay [14]. Moreover, the z-score was -1.38 (inactive) in assay [3]; -0.354 (inactive) in assay [5]; 0.191 (inactive) in assay [6]; -0.256 (inactive) in assay [7]; 1.71 (inactive) in assay [13]; 0.245 (inactive) in [15]. Besides, the z-score in assay [16] was 0.0014 (inactive); in [17], 1.1 (inactive); in [18], -0.083 (inactive); in [19], -0.108; in [20] it was 1.58 (inactive).
